Rows were chosen to be rich in hits. Some 4.1% of all compounds tested hit in one or more screens of this group.
hgDAF-12 ag – agonists of H. glycines DAF-12 nuclear receptor; HEK293 GAL4-hgDAF12 UAS-luciferase reporter, agonist luminescence; normalized to butyrate control; activation, % at 6.8 µM; 370,000 compounds, 1.8% hits; AID 687014;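 active = activation above a cutoff set at the mean of all screened compounds plus 3 SD, cut at about 10% in these data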
DAX1 inh-1 – blocks DAX1 repression of SF-1 activated StAR promoter | HEK293T StAR-luciferase reporter, SF-1/DAX-1 repression relief | 370,000 compounds, 1.1% hits | inhibition, % at 6.8 µM | AID 652010;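 active = inhibition above the mean over all tested compounds plus 3 SD, cut at about 3.6% in these data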;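 also: higher inhibition means more luminescence from relief of DAX-1 repression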
hcDAF-12 act – activates DAF-12 receptor from parasite H. contortus; HEK293 hcDAF-12 lit1-tk-luc reporter, luminescence; 0% DMSO, 100% Δ7-dafachronic acid; activation, % at 6.8 µM; 370,000 compounds, 1.4% hits; AID 652067;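 active = activation above the mean of all tested compounds plus 3 SD, cut at about 5.5% in these data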
DAX1 inh-2 – inhibitors of human orphan nuclear receptor DAX1 (NR0B1); P51843; HEK293 Gal4-DAX1 luciferase reporter, luminescence; inhibition, % at 6.75 µM; 340,000 compounds, 0.99% hits;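 active = inhibition above the mean over all tested compounds plus 3 SD, cut at about 4.2% in these data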;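 also: inhibition shows as a rise in luminescence from relieved DAX1 repression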
Target sequence (P51843 207-470 limits assumed): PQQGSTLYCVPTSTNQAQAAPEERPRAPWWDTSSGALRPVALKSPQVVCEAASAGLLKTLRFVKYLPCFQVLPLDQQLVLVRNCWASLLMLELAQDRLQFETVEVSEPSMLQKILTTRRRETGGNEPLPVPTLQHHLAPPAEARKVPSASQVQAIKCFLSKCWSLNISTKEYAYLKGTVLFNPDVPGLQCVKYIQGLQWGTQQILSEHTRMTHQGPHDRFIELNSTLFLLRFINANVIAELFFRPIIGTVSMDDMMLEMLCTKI
ssDAF-12 act – activators of S. stercoralis DAF-12 nuclear receptor | HEK293 ssDAF-12/GRIP1 lit1-tk-luc reporter, luminescence; % of 3 µM dafachronic acid response | activation, % at 6.8 µM | 370,000 compounds, 1% hits;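 active = activation above the mean over all tested compounds plus 3 SD, cut at about 0.9% in these data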
hgDAF12 conf – hgDAF-12 agonism, confirmation assay; HEK293 GAL4-hgDAF12 luciferase reporter, agonist mode; percent of butyrate response; shares compounds with hgDAF-12 ag; 3,300 compounds, 80% hits; AID 743050; activation, % at 6.8 µM;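 active = mean activation over triplicate wells above the hit cutoff derived from the earlier primary screen, cut at about 11% in these data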
LXRb DAF12 ctr – counter-screen for DAF-12 agonists: agonists of human LXR-beta; activation, % at 6.8 µM; 3,300 tested, under 10 active; HEK293 Gal4-LXR luciferase reporter, 24 h; shares compounds with hgDAF-12 ag;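 active = mean activation of the triplicate above a set limit carried over from the primary screen, none filed active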
Hits are given with their value; i = inactive; nt = no result shown.

SMILES	hgDAF-12 ag	DAX1 inh-1	hcDAF-12 act	DAX1 inh-2	ssDAF-12 act	hgDAF12 conf	LXRb DAF12 ctr
CCCCCN1CCCCC(NC(=O)Cc2ccccc2)C1=O (stereo not given)	i	i	i	nt	i	nt	nt
Cc1cccc(NC(=O)c2cc3ccccc3o2)c1	20	i	6.4	i	1.1	19	i
Cc1nn(-c2ccccc2)c2sc(C(=O)O)cc12	i	i	i	i	i	nt	nt
COc1ccc(-n2c(SCC(=O)NNC(=S)Nc3ccccc3)nc3ccccc3c2=O)cc1	i	i	i	nt	i	nt	nt
COc1ccc(OCCC(=O)OCC(=O)NC(=O)NC2CCCCC2)cc1	i	i	i	i	i	nt	nt
COC(=O)C1CN(CCc2ccccc2)CCS(=O)(=O)N1Cc1ccccc1 (stereo not given)	i	i	i	nt	i	nt	nt
O=C(Nc1ccc(Cl)cc1)Nc1cnccn1	i	i	i	i	i	nt	nt
CCOC(=O)c1sc(NC(=O)c2sccc2C)cc1C	17	i	6.4	i	1.2	17	i
O=C(c1ccc(-c2cc(Cl)ccc2Cl)o1)N1CCOCC1	i	i	i	i	i	nt	nt
Cn1nnc(NCc2cc(Br)ccc2OCc2ccccc2F)n1	17	i	i	i	i	i	i
COc1ccccc1CC(=O)NC1CCCCCC1	13	i	i	i	i	i	i
CC1=Nc2ccccc2N=C(NC(=O)c2ccccc2)C1c1ccccc1 (stereo not given)	19.2	i	i	i	i	i	i
c1cnn2c(-c3ccc4c(c3)CCO4)cnc2c1	14	i	i	nt	i	i	i
O=C(Nc1ccccc1)OCCCc1ccccc1	16	i	i	i	i	12	i
COc1ccccc1/C=C/C=N/Nc1cccc(C(=O)O)c1	15	i	i	i	1.6	22	i
Nc1cc(Cl)ccc1Oc1ccc2ccccc2c1	22	i	i	i	i	i	i
Cc1cc(C)c(S(=O)(=O)Nc2nnc(C)s2)c(C)c1	i	i	i	i	i	nt	nt
CCC(CC)c1nnc(NC(=O)C2COc3ccccc3O2)s1 (stereo not given)	14	i	i	i	i	i	i
c1ccc(C[n+]2c(-c3ccccc3)csc2Nc2ccccc2)cc1	i	i	i	i	i	nt	nt
Cc1ccc2oc(C(=O)NC3CCS(=O)(=O)C3)c(C)c2c1 (stereo not given)	i	i	i	i	i	nt	nt
O=C(/C=C/c1cccc(F)c1)Nc1nccs1	15	i	i	i	i	15	i
CCN(CC)S(=O)(=O)c1cc(C(=O)OCC(=O)Nc2ccc(-c3nc4ccc(C)cc4s3)cc2)ccc1F	16	i	i	i	1.2	19	i
Cc1cc(C(=O)OCC(=O)NC2CCC(C)CC2)c(C)o1 (stereo not given)	i	i	i	i	i	nt	nt
Cc1ccc(NC(=O)c2ccccc2F)nc1	14	i	i	i	i	14	i
c1ccc(OCc2nc(-c3cccs3)no2)cc1	16	i	i	i	i	13	i
SMILES	hgDAF-12 ag	DAX1 inh-1	hcDAF-12 act	DAX1 inh-2	ssDAF-12 act	hgDAF12 conf	LXRb DAF12 ctr
Cc1cc(C(=O)Nc2ccc3c(c2)CCC3)ccc1[N+](=O)[O-]	14	i	i	nt	i	17	i
Cc1onc(-c2ccccc2)c1C(=O)Nc1nc2c(s1)C(=O)CC(C)(C)C2	i	i	i	i	i	nt	nt
Clc1cccc(Cl)c1CSc1cc2c(nn1)-c1ccccc1CC2	i	i	i	i	i	nt	nt
COc1ccccc1-c1nnc(SCC(=O)N2CCCCC2)o1	i	i	i	i	i	nt	nt
CC(=O)Nc1sc2c(c1-c1nc3ccccc3s1)CN(C(C)C)C2	i	nt	i	nt	i	nt	nt
O=S(=O)(c1ccc(Br)s1)N1CCC(c2nc3ccccc3o2)CC1	i	i	i	nt	i	nt	nt
COc1ccc(-c2ccc3c(n2)CCCN3S(=O)(=O)c2ccc(C#N)cc2)cc1	i	i	i	nt	i	nt	nt

From PubChem
